Activity calls are given as the source filed them.
Legend:
Albumin (Bos taurus) = Albumin (Bos taurus) (UniProt P02769); experiment: bovine serum albumin binders on microarray, profiling panel, artefact control for SMM control protein annotation, biochemical, small-molecule microarray, Alexa647 label, 635/667 nm fluorescence (AID 1118); details: BSA-A647 binding, fluorescence 635 nm, higher = more signal;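 further: score merges 667 nm emission intensity and signal-to-noise per printed compound spot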
[1] = small-molecule microarray binders of probe aXIP, primary screen, biochemical, NeuroSMM set, 635/667 nm fluorescence (AID 1119); details: higher = more signal, called active from +8 up or from −8 down;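 further: probe is the protein aXip251-270 applied at 1 µg/mL to compound-printed slides; binding of probe to printed compounds measured as 667 nm fluorescence plus signal to noise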
[2] = small-molecule binders of probe aNOTCH3, primary screen, biochemical, small-molecule microarray, 635/667 nm fluorescence (AID 1120); details: higher = more signal;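 further: probe is a biotin-tagged antibody raised against NOTCH3 rather than NOTCH3 protein; score merges spot fluorescence near 667 nm with spot signal to noise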
[3] = small-molecule binders of probe aNOTCH2, primary screen, biochemical, small-molecule microarray, 635/667 nm fluorescence (AID 1121); details: higher = more signal;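 further: score merges feature fluorescence read at 667 nm with its signal to noise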
[4] = biological target: Carbonic anhydrase 2 (Homo sapiens) (UniProt P00918); experiment: CAII small-molecule binders, profiling panel, biochemical, small-molecule microarray, Alexa647-labelled CAII (AID 1122); details: CAII-A647 binding fluorescence, higher = more signal
[5] = COS7 lysate on small-molecule microarray, probe aHis, 635 nm (AID 1123); details: COS7 cell lysate, fluorescence, higher = more signal;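 further: z-score combines 667nm fluorescence intensity with signal-to-noise per printed compound spot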
[6] = compound binding in COS7 lysate, probe aLAP1, primary screen, cell lysate, small-molecule microarray (AID 1124); details: probe aLAP1, fluorescence, higher = more signal;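 further: lysate comes from COS7 cells expressing LAP1 and is applied at 0.3 µg/mL; score merges spot fluorescence near 667 nm with signal-to-noise over triplicate slides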
Sam68 (KHDRBS1) = experiment: Sam68 small-molecule binders, primary screen, biochemical, small-molecule microarray, 635 nm fluorescence (AID 1125); details: small-molecule microarray binding, higher = more signal;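 further: score merges 667 nm channel intensity with signal to noise over triplicate slides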
[7] = system: Chordin-like protein 2 (CHRDL2); experiment: CHRDL2 small-molecule binders, primary screen, biochemical, small-molecule microarray, 635 nm fluorescence (AID 1126); details: small-molecule microarray binding, fluorescence 635 nm; higher = more signal;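 further: printed compound slides probed with Chrdl2 protein at 4 µg/mL for 1 h at 4 C; score merges 667 nm emission intensity with signal to noise over three replicate slides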
[8] = biological target: Concanavalin-A (Canavalia ensiformis) (UniProt P02866); experiment: ConA small-molecule binders, primary screen, artefact control for SMM control protein annotation, biochemical, small-molecule microarray, Alexa647 label, 635 nm (AID 1127); details: ConA-A647 binding fluorescence, higher = more signal;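 further: z combines 667 nm emission intensity with signal-to-noise across three replicate slides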
[9] = anti-His antibody binders, primary screen, artefact control for SMM control protein annotation, biochemical, small-molecule microarray, 635 nm fluorescence (AID 1128); details: anti-His Alexa647 antibody binding, higher = more signal;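 further: score merges feature fluorescence with signal-to-noise for each printed compound spot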
[10] = system: Human papillomavirus type 1a E7 protein (residues 1-88); experiment: HPV1a E7 small-molecule binders, primary screen, biochemical, small-molecule microarray, residues 1-88, 635 nm (AID 1129); details: small-molecule microarray binding, fluorescence 635 nm; higher = more signal
[11] = biological target: Focal adhesion kinase 1 (Homo sapiens) (UniProt Q05397); experiment: small-molecule microarray binders of FAK, primary screen, biochemical, 635/667 nm fluorescence, BSA, DTT (AID 1130); details: PTK2 binding, 635 nm fluorescence, higher = more signal;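 further: composite of spot emission at 667 nm and signal to noise over triplicate slides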
[12] = system: Fibrinogen (Alexa647-labelled); experiment: fibrinogen binders on compound microarrays, profiling panel, artefact control for SMM control-protein annotation, biochemical, small-molecule microarray, 635/667 nm fluorescence (AID 1131); details: fibrinogen-A647 binding fluorescence, higher = more signal;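 further: z-score merges 667 nm fluorescence with per-spot signal-to-noise over triplicate slides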
[13] = biological target: Follistatin (Homo sapiens) (UniProt P19883); experiment: follistatin binders on small-molecule microarrays, primary screen, biochemical, small-molecule microarray, 635/667 nm fluorescence (AID 1132); details: FST binding, 635 nm fluorescence, higher = more signal
[14] = biological target: Fibroblast growth factor 2 (Homo sapiens) (UniProt P09038); experiment: FGF2 binders on small-molecule microarrays, primary screen, biochemical, small-molecule microarray, 635/667 nm fluorescence (AID 1133); details: small-molecule microarray binding, FGF2, fluorescence 635/667; higher = more signal
[15] = mitochondrial membrane potential change in A549 cells, profiling panel, cell-based, JC-1 fluorescence, basal, 24 h, 100 nL (AID 1138); details: higher = more signal;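 further: A549 lung adenocarcinoma cells under basal conditions with no added stimulus; test concentration not given here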
Lefty1 = Lefty1 binders on small-molecule microarrays, primary screen, biochemical, small-molecule microarray, 635/667 nm fluorescence (AID 1139); details: small-molecule microarray binding, fluorescence 635/667; higher = more signal
[16] = system: wheat germ agglutinin (Triticum aestivum), Alexa647-labelled; experiment: wheat germ agglutinin binders on compound microarrays, profiling panel, artefact control for SMM control-protein annotation, biochemical, small-molecule microarray, 635/667 nm fluorescence (AID 1140); details: WGA-A647 binding, 635 nm fluorescence, higher = more signal;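 further: score merges 667 nm feature emission with signal to noise over triplicate slides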
[17] = biological target: Luciferin 4-monooxygenase (Photinus pyralis) (UniProt P08659); experiment: firefly luciferase enzyme inhibitors, primary screen, biochemical, luminescence, purified enzyme, 2006 set (AID 1141); details: SteadyGlo luminescence, 30 min, higher = more signal, called active from +8 up or from −8 down;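 further: cell-free assay with purified firefly luciferase at 100 ng per well in PBS; test concentration not given here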
Sequence of Luciferin 4-monooxygenase (Photinus pyralis) (P08659 whole entry, looked up): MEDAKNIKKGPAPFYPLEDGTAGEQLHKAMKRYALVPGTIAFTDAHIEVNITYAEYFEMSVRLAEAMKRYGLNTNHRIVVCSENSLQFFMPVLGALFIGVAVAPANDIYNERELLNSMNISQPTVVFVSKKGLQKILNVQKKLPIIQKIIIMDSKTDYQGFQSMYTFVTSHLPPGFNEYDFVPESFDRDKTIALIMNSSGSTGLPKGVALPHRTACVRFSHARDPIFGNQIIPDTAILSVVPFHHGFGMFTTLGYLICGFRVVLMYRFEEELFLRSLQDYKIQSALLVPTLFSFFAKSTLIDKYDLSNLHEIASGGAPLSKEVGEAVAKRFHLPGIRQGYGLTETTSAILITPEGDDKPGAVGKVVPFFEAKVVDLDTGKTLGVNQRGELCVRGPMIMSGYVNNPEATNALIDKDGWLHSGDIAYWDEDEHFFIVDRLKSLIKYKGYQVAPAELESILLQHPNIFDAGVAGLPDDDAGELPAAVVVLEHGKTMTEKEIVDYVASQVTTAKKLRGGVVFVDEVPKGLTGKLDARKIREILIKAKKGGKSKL

Sequence of Follistatin (Homo sapiens) (P19883 whole entry, looked up): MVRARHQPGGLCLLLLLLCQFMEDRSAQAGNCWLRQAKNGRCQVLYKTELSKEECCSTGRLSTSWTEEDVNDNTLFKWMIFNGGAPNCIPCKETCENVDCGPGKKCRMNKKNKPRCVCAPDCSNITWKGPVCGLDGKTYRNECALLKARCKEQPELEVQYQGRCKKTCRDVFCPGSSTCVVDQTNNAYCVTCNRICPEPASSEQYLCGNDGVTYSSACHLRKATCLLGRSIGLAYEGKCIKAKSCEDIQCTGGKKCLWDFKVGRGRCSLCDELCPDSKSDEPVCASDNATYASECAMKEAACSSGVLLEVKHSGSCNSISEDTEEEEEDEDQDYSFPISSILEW
Sequence of Albumin (Bos taurus) (P02769 whole entry, looked up): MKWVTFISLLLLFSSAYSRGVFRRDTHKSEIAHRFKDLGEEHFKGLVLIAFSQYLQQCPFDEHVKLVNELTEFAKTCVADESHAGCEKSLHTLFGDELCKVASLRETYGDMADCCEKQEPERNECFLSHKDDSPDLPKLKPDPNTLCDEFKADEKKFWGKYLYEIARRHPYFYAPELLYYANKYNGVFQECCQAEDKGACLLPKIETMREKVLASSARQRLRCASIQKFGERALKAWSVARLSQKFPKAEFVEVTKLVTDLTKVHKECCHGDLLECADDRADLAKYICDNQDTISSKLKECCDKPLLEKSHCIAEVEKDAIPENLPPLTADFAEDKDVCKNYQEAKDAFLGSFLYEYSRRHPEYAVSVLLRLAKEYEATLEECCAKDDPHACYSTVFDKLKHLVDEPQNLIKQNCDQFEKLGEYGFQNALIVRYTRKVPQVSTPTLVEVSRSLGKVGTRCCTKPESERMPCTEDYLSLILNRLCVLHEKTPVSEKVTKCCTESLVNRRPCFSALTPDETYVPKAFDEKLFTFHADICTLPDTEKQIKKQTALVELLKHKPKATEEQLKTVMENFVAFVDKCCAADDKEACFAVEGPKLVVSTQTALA
Sequence of Concanavalin-A (Canavalia ensiformis) (P02866 whole entry, looked up): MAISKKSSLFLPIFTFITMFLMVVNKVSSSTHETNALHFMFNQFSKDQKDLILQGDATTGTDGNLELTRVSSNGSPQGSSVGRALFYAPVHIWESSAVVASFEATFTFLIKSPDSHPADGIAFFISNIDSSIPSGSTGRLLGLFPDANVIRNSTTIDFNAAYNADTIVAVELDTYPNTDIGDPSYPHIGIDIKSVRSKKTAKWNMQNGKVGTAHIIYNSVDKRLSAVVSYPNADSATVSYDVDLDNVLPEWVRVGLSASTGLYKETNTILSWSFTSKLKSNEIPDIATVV
Sequence of Fibroblast growth factor 2 (Homo sapiens) (P09038 whole entry, looked up): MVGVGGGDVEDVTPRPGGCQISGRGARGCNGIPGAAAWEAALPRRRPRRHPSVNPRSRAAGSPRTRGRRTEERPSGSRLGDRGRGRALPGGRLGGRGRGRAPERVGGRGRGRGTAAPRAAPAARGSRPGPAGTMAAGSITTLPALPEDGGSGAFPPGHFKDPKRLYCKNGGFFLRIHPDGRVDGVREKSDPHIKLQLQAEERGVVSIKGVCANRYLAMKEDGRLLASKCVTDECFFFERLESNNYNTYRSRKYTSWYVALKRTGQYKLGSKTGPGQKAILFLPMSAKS
Sequence of Focal adhesion kinase 1 (Homo sapiens) (Q05397 whole entry, looked up): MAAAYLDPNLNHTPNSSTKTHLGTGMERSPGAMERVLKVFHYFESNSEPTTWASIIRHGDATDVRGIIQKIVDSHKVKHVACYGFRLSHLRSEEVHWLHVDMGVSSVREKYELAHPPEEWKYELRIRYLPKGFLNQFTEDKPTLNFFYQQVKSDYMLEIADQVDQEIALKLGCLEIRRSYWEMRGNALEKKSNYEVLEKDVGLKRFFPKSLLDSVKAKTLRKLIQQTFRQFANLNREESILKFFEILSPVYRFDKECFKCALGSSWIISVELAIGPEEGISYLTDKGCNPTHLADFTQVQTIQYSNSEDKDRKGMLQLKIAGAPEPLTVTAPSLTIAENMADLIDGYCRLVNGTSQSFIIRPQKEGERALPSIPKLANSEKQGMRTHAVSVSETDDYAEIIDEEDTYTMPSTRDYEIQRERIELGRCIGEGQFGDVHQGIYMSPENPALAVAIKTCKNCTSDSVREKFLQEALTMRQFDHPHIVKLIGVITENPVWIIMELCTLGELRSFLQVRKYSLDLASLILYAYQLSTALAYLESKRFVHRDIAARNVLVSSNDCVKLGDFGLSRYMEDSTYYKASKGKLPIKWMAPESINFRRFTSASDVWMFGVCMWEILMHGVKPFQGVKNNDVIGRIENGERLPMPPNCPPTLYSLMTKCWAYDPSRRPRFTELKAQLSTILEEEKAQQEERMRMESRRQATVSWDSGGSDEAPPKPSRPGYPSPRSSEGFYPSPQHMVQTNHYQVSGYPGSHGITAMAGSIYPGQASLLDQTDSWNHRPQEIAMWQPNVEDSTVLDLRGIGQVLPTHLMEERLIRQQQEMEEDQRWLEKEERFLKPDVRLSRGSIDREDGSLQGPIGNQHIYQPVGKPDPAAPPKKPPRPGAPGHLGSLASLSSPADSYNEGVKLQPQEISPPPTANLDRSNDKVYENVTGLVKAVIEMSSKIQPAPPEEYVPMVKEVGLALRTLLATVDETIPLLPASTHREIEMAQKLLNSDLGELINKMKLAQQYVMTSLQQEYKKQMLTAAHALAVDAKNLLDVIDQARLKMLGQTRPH

SMILES | composite z-score (Albumin (Bos taurus)) | composite Z-score [1] | composite z-score [2] | composite z-score [3] | composite z-score [4] | composite z-score [5] | composite z-score [6] | composite z-score (Sam68 (KHDRBS1)) | composite z-score [7] | composite z-score [8] | composite z-score [9] | composite z-score [10] | composite z-score [11] | composite z-score [12] | composite z-score [13] | composite z-score [14] | z-score [15] | composite z-score (Lefty1) | composite z-score [16] | z-score [17]
C[N+](C)(C)CCCC[C@@H]1NC(=O)[C@H]2C[C@@H](C(=O)O)[C@@H](c3ccc(O)cc3)N2C1=O | -0.804 | -0.55 (inactive) | -0.165 | -0.104 | 0.704 | 1.4 | 0.606 | 0.744 | 0.616 | 0.905 | 1.04 | 0.123 | -0.216 | -0.223 | 0.864 | 0.948 | 1.49 | 0.155 | -0.185 | -1.93 (inactive)
C=C(COC)C(=O)CC[C@H](OC(C)=O)c1ccccc1OCCO | -1.63 | -0.743 (inactive) | -0.0343 | -0.115 | 0.662 | 0.0092 | -0.325 | 0.176 | -0.0471 | -0.153 | 0.342 | -0.538 | 0.253 | -0.674 | 1.26 | 1.73 | 0.0429 | 1.13 | -0.368 | -1.61 (inactive)
CN1C(=O)C2C=CC(C(O)c3ccc(I)cc3)N(N(c3ccccc3)c3ccccc3)C2C1=O (stereo not given) | 0.626 | 0.263 (inactive) | -0.0328 | 0.0129 | 0.243 | 0.307 | 0.249 | -0.397 | 0.0635 | 0.326 | -0.456 | -0.0563 | -0.164 | 0.25 | 0.524 | -0.394 | 1.74 | -0.432 | 0.536 | 0.899 (inactive)
C=CCNC(=O)[C@H]1[C@@H]2C(=O)O[C@@H](c3ccccc3)[C@@H](c3ccccc3)N2[C@@H](c2ccc(O)cc2)[C@]12C(=O)N(C(=O)OCCOC)c1ccc(C#Cc3ccc(OC)cc3)cc12 | 0.451 | -0.0437 (inactive) | 0.0271 | -0.112 | 0.382 | 0.428 | 0.5 | 0.934 | -0.142 | 0.876 | 0.91 | 1.13 | 0.319 | 0.658 | 0.751 | 0.817 | -1.33 | 0.402 | 0.58 | 0.39 (inactive)
CC(C)C[C@@H]1NC(=O)[C@H]2C[C@@H](C(=O)O)[C@@H](c3cccc(OCCO)c3)N2C1=O | -0.371 | -0.12 (inactive) | -0.0014 | -0.0761 | 0.265 | 1.38 | 0.327 | 0.531 | 1.12 | 0.587 | 1.49 | 0.0559 | 0.119 | 0.267 | 1.3 | 1.66 | 0.951 | 0.797 | 0.325 | -1.07 (inactive)
COCCOC(=O)N1C(=O)[C@@]2(c3cc(C#CC4=CCCCC4)ccc31)[C@H](C(=O)N1CCCCCCC1)[C@H]1C(=O)O[C@H](c3ccccc3)[C@H](c3ccccc3)N1[C@@H]2c1ccccc1OCCO | 0.321 | 0.496 (inactive) | 0.733 | 0.0596 | 0.522 | 1.58 | 1.2 | 1.3 | 0.6 | 1.11 | 0.316 | 1.19 | 0.391 | 0.461 | 1.42 | 0.679 | -1 | 1.01 | 0.275 | 0.104 (inactive)
CCCCC=C[C@@H](NC(=O)C(C)(C)C)c1ccccc1 | 0.743 | -0.424 (inactive) | 0.259 | -0.0769 | 0.509 | -0.0783 | 0.983 | 1.09 | -0.264 | 1.04 | 1.14 | 1.09 | 0.35 | 0.935 | 0.495 | -0.0812 | -2.82 | 0.302 | 0.814 | 1.76 (inactive)
Cc1ccc(S[C@]2(C(=O)NC3CC3)CC(=O)N(C3Cc4ccccc4C3)[C@@H]2c2ccc(CO)cc2I)cc1 | -0.15 | -0.216 (inactive) | -0.283 | -0.121 | 0.535 | 0.897 | 1.68 | -0.5 | -0.486 | 0.0714 | 0.447 | 0.275 | -0.3 | 0.484 | 0.0932 | -0.115 | 1.57 | -1.32 | -0.409 | -1.28 (inactive)
COc1ccc([Si](C)(C)[C@H]2[C@H](CC(=O)N(CCO)Cc3ccccc3)O[C@@]3(C(=O)N(Cc4ccc(N5C(=O)c6cccc7cccc5c67)cc4)c4ccccc43)[C@@H]2C)cc1 | 0.0079 | 0.0959 (inactive) | 0.376 | -0.0928 | 0.593 | 1.52 | 0.801 | 0.747 | 0.71 | 1.16 | 0.53 | 0.714 | 0.0253 | 0.624 | 1.17 | 1.06 | -0.701 | 1.2 | 0.59 | -0.354 (inactive)
CN(C)CCCC[C@@H]1NC(=O)[C@H]2C[C@@H](C(=O)NCCCCCCNC(=O)CS)[C@@H](c3cccc(OCCO)c3)N2C1=O | 0.105 | 0.333 (inactive) | -0.195 | -0.105 | 0.249 | 1.01 | 0.586 | 0.378 | -0.0352 | 0.847 | 1.17 | 0.593 | 0.292 | 0.511 | 0.52 | 1 | 0.115 | -0.673 | -0.115 | 0.117 (inactive)
COC(=O)C(CC#Cc1ccc2c(c1)[C@]1(C(=O)N2)[C@H](C(=O)NC[C@H](O)c2ccccc2)[C@H]2C(=O)O[C@H](c3ccccc3)[C@H](c3ccccc3)N2[C@@H]1c1ccc(O)cc1)C(=O)OC | 0.41 | 1.05 (inactive) | -0.0932 | -0.126 | 0.683 | 0.84 | -0.177 | -0.165 | -0.275 | 0.188 | -0.716 | -0.0341 | 0.105 | -0.906 | 0.276 | 0.0859 | -1.62 | 0.192 | 0.0123 | -0.168 (inactive)
